Screening results as filed in PubChem BioAssay.
Hits are enriched below; roughly 21% of the tested compounds scored in any of these assays.
Pf growth 48h – Primary qHTS for delayed death inhibitors of the malarial parasite plastid, 48 hour incubation. Potency, µM (titrated, usually from 28.7 µM), for inactives: at the highest dose activity change, negative = inhibition, hits mostly inhibitors. P. falciparum luciferase growth in erythrocytes, 48 h. actives 5.9% (n = 310,000). AID 504832, 2011; further: potency means the concentration at half of the fitted maximal effect; on the % scale 0 is the no-effect control and ±100 the full control effect
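Compounds are pin-transferred into medium, infected erythrocytes (2% hematocrit, 0.1% parasitemia final) are added, and plates sit one parasite generation at 37 C in 5% CO2. Detection reagent is then added and luminescence measured.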
Pf growth 96h – Primary qHTS for delayed death inhibitors of the malarial parasite plastid, 96 hour incubation | P. falciparum luciferase reporter growth, 96 h | Potency, µM (doses to about 28.7 µM), inactives show at the top dose activity change, negative = inhibition, hits mostly inhibitors | actives 6.9% (n = 320,000); further: potency means the concentration at half of the fitted maximal effect; on the % scale 0 is the no-effect control and ±100 the full control effect
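Luminescence readout: decreased luciferase signal marks inhibited growth of reporter-expressing P. falciparum in infected red cells (2% hematocrit, 0.05% parasitemia final), exposed to compound two generations (96 h, 37 C, 5% CO2).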
Shiga toxin inh – A qHTS for Small Molecule Inhibitors of Shiga Toxin; Vero cells, Shiga toxin protein synthesis inhibition reporter; inhibition, % at 38.7 µM; actives 9.2% (n = 290,000); in the data active means inhibition mostly above about 28%, no sharp cut-off; inactive means mostly below about 43%; further: 0% is about no effect
CHX counter – Cycloheximide Counterscreen for Small Molecule Inhibitors of Shiga Toxin; cell reporter, cycloheximide protein synthesis inhibition counterscreen; max response, %; actives 12% (n = 300,000); AID 2314, 2010; in the data active means max response mostly above about 13%, no sharp cut-off; inactive means mostly below about 14%; further: read at 38.3 µM for the half of the compounds with a filed dose; 0% is about no effect
NS1 inh – qHTS Assay for Inhibitors of Influenza NS1 Protein Function; actives 0.4% (n = 270,000); Potency, µM (series often up to 46.1 µM), for inactives: at the top dose activity, positive = more growth; calls by dose curve; further: potency means the concentration at half of the fitted maximal effect; actives are rising curves; nearly all actives have a fitted effect of over 50% in size
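S. cerevisiae expressing influenza A NS1, grown in glucose, washed, then diluted 1:100 into pH 6.0 -URA galactose medium with 23 nl compound. Growth recovery read as OD600; NS1-free strain serves as control.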
Active calls of the source: *. Unless noted, the call rests on the fitted dose curve; in most records, active means well fitted inhibition curve with a large enough effect; inconclusive means small, poorly fitted or top-dose-only effect, or another doubt; inactive means no such curve, though single readings can be large or run the other way.

For CC1(C)CC(N2CCCC2)=CC(=[N+]2CCCCCC2)C1 the results were Pf growth 48h inconclusive, Pf growth 96h -19.8%, Shiga toxin inh -4.7 and CHX counter 4.2.
Screening COc1ccc(NC(=O)c2noc(C(C)C)c2[N+](=O)[O-])cc1 returned Pf growth 48h inconclusive, Pf growth 96h 19.1%, Shiga toxin inh 50.0* and CHX counter 36.5*.
C/C=C/C=C/C(=O)Nc1cccc(C2=NOC3(C2)C[C@H](C(N)=O)N(C(=O)CC(c2ccccc2)c2ccccc2)C3)c1 (some centres not stated) was read as Pf growth 48h inconclusive, Pf growth 96h inconclusive, Shiga toxin inh 4.4, CHX counter -3.1 and NS1 inh 14.3%.
COc1ccccc1NC(=O)Cn1nnc(-c2ccccc2NC(=O)c2cnccn2)n1 was read as Pf growth 48h 19.2%, Pf growth 96h -7.0%, Shiga toxin inh -6.1 and CHX counter -0.7.
`O=C(Nc1ccc(Cl)cc1)Nc1cccc(C(=O)O)c1` gave Pf growth 48h -12.8%, Pf growth 96h 3.7µM*, Shiga toxin inh 110.3*, CHX counter 52.1* and NS1 inh 1.5%.
For COc1ccc(C(=O)NNC(=O)C(=O)Nc2ccc(C)cc2)cc1 the results were Pf growth 48h 18.9%, Pf growth 96h 1.7%, Shiga toxin inh 7.4, CHX counter 4.2 and NS1 inh -12.3%.
CC1(c2ccccc2)NC(=O)N(CC(=O)Nc2ccccc2C(=O)NC2CC2)C1=O (configuration not stated) was read as Pf growth 48h -10.8%, Pf growth 96h 2.3%, Shiga toxin inh -1.8, CHX counter -1.8 and NS1 inh 1.6%.
For COc1ccc(N2C(=O)[C@H]3CCC=C[C@H]3[C@@H]2c2ccccc2Br)cc1 the results were Shiga toxin inh inactive and CHX counter 0.7.
Screening O=C(Nc1ccc(NC(=O)C2CCCCC2)nc1)c1ccccn1 returned Pf growth 48h 20.3%, Pf growth 96h 98.6%, Shiga toxin inh 81.4*, CHX counter 43.6* and NS1 inh -8.8%.
For CSc1ccccc1OCc1cc(C(=O)NCCN2CCCC(O)C2)no1 (configuration not stated) the results were Pf growth 48h -28.4%, Pf growth 96h 12.5%, Shiga toxin inh -6.7, CHX counter 9.9 and NS1 inh -1.5%.
Cn1cc(-c2nnc(-c3ccccc3)o2)c2ccccc21 was read as Pf growth 48h 181.8%, Pf growth 96h -11.0%, Shiga toxin inh 146.1*, CHX counter 58.6* and NS1 inh -3.1%.
For COc1cccc(CN2CC(C(=O)N(C)Cc3[nH]c4ccccc4c3C)CCC2=O)c1 (configuration not stated) the results were Pf growth 48h -21.0%, Pf growth 96h 19.1%, Shiga toxin inh -1.4, CHX counter -1.1 and NS1 inh 0.7%.
For Clc1ccc2[nH]c(-c3ccccc3)cc2c1 the results were Pf growth 48h 145.0%, Pf growth 96h 210.6%, Shiga toxin inh 69.9*, CHX counter 45.9* and NS1 inh -67.6%.
`COc1ccc(Cl)cc1-c1nc(SCC(=O)NCC2CCCO2)n[nH]1` (configuration not stated) gave Pf growth 48h -23.8% and Pf growth 96h -42.4%.
Cn1nc(C(=O)NNC(=O)c2ccc(Cl)cc2)ccc1=O was read as Pf growth 48h 5.9% and Pf growth 96h 50.1%.
COc1cccc(-c2nc(=S)c3c(o2)CCCC3)c1 was read as Pf growth 48h inactive, Pf growth 96h -5.5%, Shiga toxin inh 120.4*, CHX counter 42.2* and NS1 inh -2.5%.
`O=C(O)c1ccccc1C(=O)Nc1ccccc1` gave Pf growth 48h 15.0%, Shiga toxin inh -1.8, CHX counter 6.0 and NS1 inh -4.9%.
For Nc1nc(COc2ccccc2)cs1 the results were Pf growth 96h 36.9%, Shiga toxin inh 33.6, CHX counter 14.0 and NS1 inh -9.8%.
For CCOc1ccc(CNc2ccc3c(c2)nc(C)n3C)cc1 the results were Pf growth 48h -18.7%, Shiga toxin inh active, CHX counter 25.3* and NS1 inh -13.6%.
Cc1cccc(C(=O)O/N=C(\N)Cc2cccc3ccccc23)c1 was read as Pf growth 48h 3.29µM*, Pf growth 96h inconclusive, Shiga toxin inh -5.7, CHX counter -0.8 and NS1 inh -136.9%.
`CCNC(=S)N/N=C/c1sc(N2CCCCC2)nc1-c1cccs1` gave Pf growth 48h 0.262µM*, Pf growth 96h 0.165µM*, Shiga toxin inh active, CHX counter 30.0* and NS1 inh 21.1%.
`CCc1cccc(NC(=O)Cn2c3[n+](c4ccc(C(F)(F)F)cc42)CCCCC3)c1` gave Pf growth 48h 4.65µM*, Pf growth 96h 1.04µM*, Shiga toxin inh -4.9, CHX counter -3.3 and NS1 inh 8.4%.
COc1ccc(Cn2c(O)c(/C=N/NC(=O)c3ccccc3O)c(=O)[nH]c2=O)cc1 was read as Pf growth 48h -1.7%, Pf growth 96h 4.7%, Shiga toxin inh 19.6, CHX counter 13.0* and NS1 inh 20.0%.
COc1cccc(/C=N/NC(=O)C(=O)Nc2ccccc2OC(F)(F)C(F)F)c1O was read as Pf growth 48h inconclusive, Pf growth 96h -2.2%, Shiga toxin inh 21.9, CHX counter -4.9 and NS1 inh -19.0%.
Screening O=C(NCc1ccccc1)c1ccc(F)c(F)c1 returned Pf growth 48h 4.5%, Pf growth 96h 17.4%, Shiga toxin inh -5.1, CHX counter 8.4 and NS1 inh 0.4%.
Screening Cc1cc(Cl)cc(C)c1OCCCCCn1ccnc1 returned Pf growth 48h inconclusive, Pf growth 96h 0.0%, Shiga toxin inh -13.1, CHX counter -2.4 and NS1 inh -40.0%.
Screening Cc1ccc(C(=O)Oc2ccc(C(=O)COC(=O)C3CC(=O)N(Cc4ccco4)C3)cc2)cc1 (configuration not stated) returned Pf growth 48h -16.3%, Pf growth 96h inconclusive, Shiga toxin inh 68.3*, CHX counter 29.1* and NS1 inh -2.0%.
Screening O=C(CN1C(=O)COc2ccc(S(=O)(=O)N3CCOCC3)cc21)Nc1cccc(Cl)c1 returned Pf growth 48h -4.5%, Pf growth 96h 5.6%, Shiga toxin inh -13.2, CHX counter 0.3 and NS1 inh 7.6%.
For Cc1nn2c(-c3ccc(Cl)cc3)nnc2s1 the results were Pf growth 48h -13.5%, Pf growth 96h inconclusive, Shiga toxin inh 6.2, CHX counter -3.9 and NS1 inh -47.9%.
`O=C(Nc1ccccc1)Nc1cccc2nsnc12` gave Pf growth 48h -25.4%, Pf growth 96h -0.8%, Shiga toxin inh 85.7, CHX counter 34.4* and NS1 inh -36.6%.
COc1ccc(CN(C(=O)c2snc(C(N)=O)c2N)C(C(=O)NC(C)(C)C)c2ccco2)cc1 (configuration not stated) was read as Pf growth 48h inconclusive, Pf growth 96h 9.28µM*, Shiga toxin inh -9.5, CHX counter -2.0 and NS1 inh -7.2%.
`COc1ccccc1N1CCN(C(=O)C(=O)c2cn(CC(=O)N3CCOCC3)c3ccccc23)CC1` gave Pf growth 48h -3.9%, Pf growth 96h inconclusive, Shiga toxin inh -6.3, CHX counter -10.1 and NS1 inh -10.5%.
